Measured values reported in PubChem BioAssay (EPA / NIEHS).
The source made the active and inactive calls. How the source made its calls: active means hit-call score of the fitted dose curve at least 0.9, where 1 is the maximum; inactive means score below 0.9.

How the values were obtained:
[1] = ATG_GLI_CIS: Attagene CIS-FACTORIAL HepG2 Assay for human Zinc Finger Protein GLI1 (AID 2282945); conditions: HepG2, Attagene cis-factorial reporter mRNA, GLI element; actives raise or lower the signal
How it was run: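 HepG2 cells transiently transfected with cis-promoter multiplexed reporter units report endogenous transcription factor activity. After 24 h chemical exposure, reporter mRNA was quantified by RT-PCR, 6-FAM labelling, HpaI digestion and capillary electrophoresis, with bidirectional fitting against DMSO.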

[2] = molecular target: Bile acid receptor (Homo sapiens) (UniProt Q96RI1); assay: ATG_IR1_CIS: Attagene CIS-FACTORIAL HepG2 Assay for human Nuclear Receptor Subfamily 1 Group H Member 4 (NR1H4), IR1 submotif (AID 2282946); conditions: IR1 reporter transcription, actives raise or lower the signal
How it was run: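 Readout: reporter transcript levels by RT-PCR with fluorescent capillary electrophoresis, from HepG2 cells transiently transfected with multiplexed cis-regulated reporters and dosed 24 h. Gain- or loss-of-signal fitted versus DMSO negative control.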

[3] = ATG_GRE_CIS: Attagene CIS-FACTORIAL HepG2 Assay for human Glucocorticoid Response Elements (GRE) (AID 2282947); conditions: HepG2 GRE cis-reporter, Attagene multiplex mRNA; actives raise or lower the signal
How it was run: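 Cells (HepG2) bearing transfected cis-promoter reporter transcription units were treated with chemical for 24 hours. Reporter mRNA was measured via RT-PCR with capillary electrophoresis, and activity was fitted in both directions relative to DMSO.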

[4] = ATG_ISRE_CIS: Attagene CIS-FACTORIAL HepG2 Assay for human Interferon Regulatory Factor 1 (IRF1) binding to an Interferon-Stimulated Response Element (ISRE) (AID 2282948); conditions: HepG2 ISRE cis-reporter (Attagene), mRNA transcription readout; actives raise or lower the signal
How it was run: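 Multiplexed mRNA reporter readout in human liver HepG2 cells: cis-element-driven reporters transfected, compound added for 24 h, transcripts amplified, fluorescently labelled and sized by capillary electrophoresis; curve fitting bidirectional against DMSO.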

[5] = ATG_M_32_CIS: Attagene CIS-FACTORIAL HepG2 Assay for M32 Transcription Factor (Internal Marker) (AID 2282949); conditions: HepG2 Attagene cis-factorial M32 reporter, mRNA; actives raise or lower the signal;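 further: background control marker of the multiplexed CIS panel rather than a real target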
How it was run: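 HepG2 transfectants (cis-regulated reporter transcription units) dosed 24 h. Reporter mRNA by RT-PCR plus CE, analysed as gain or loss relative to DMSO.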

[6] = ATG_M_06_CIS: Attagene CIS-FACTORIAL HepG2 Assay for M06 Transcription Factor (Internal Marker) (AID 2282950); conditions: HepG2 Attagene CIS-FACTORIAL M06 internal marker reporter; actives raise or lower the signal
How it was run: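 HepG2 cells transiently transfected with cis-regulated multiple reporter transcription units were exposed to chemical for 24 h; reporter mRNA was quantified by RT-PCR, 6-FAM primer labelling, HpaI digestion and capillary electrophoresis, fitted bidirectionally against DMSO.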

[7] = molecular target: Hypoxia-inducible factor 1-alpha (Homo sapiens) (UniProt Q16665); assay: ATG_HIF1a_CIS: Attagene CIS-FACTORIAL HepG2 Assay for human Hypoxia Inducible Factor 1 (HIF1A) (AID 2282951); conditions: HepG2 Attagene cis-factorial HIF1a reporter transcription; actives raise or lower the signal
How it was run: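 Endogenous-TF cis reporter readout, human HepG2 cells, 24 h incubation; mRNA detected via RT-PCR and capillary electrophoresis fluorescence; DMSO-normalised bidirectional fitting.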

[8] = molecular target: Hepatocyte nuclear factor 6 (Homo sapiens) (UniProt Q9UBC0); assay: ATG_HNF6_CIS: Attagene CIS-FACTORIAL HepG2 Assay for human Hepatocyte Nuclear Factor 6 (HNF6) (AID 2282952); conditions: HepG2 Attagene cis-factorial HNF6 reporter transcription; actives raise or lower the signal
How it was run: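 Endogenous factor activity read in transiently transfected HepG2 via promoter-regulated reporter transcripts. RNA harvested 24 h post-dosing, reverse-transcribed, PCR-amplified, FAM-labelled, HpaI-digested and resolved by capillary electrophoresis; fitted in both directions against DMSO.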

[9] = molecular target: Heat shock factor protein 1 (Homo sapiens) (UniProt Q00613); assay: ATG_HSE_CIS: Attagene CIS-FACTORIAL HepG2 Assay for human Heat Shock Transcription Factor 1 (HSE) (AID 2282953); conditions: HepG2 HSE cis-reporter, Attagene RNA transcription; actives raise or lower the signal
How it was run: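 HepG2 cells transiently transfected with multiple reporter transcription units under cis-regulatory promoter control, measuring endogenous transcription factor activity. After 24 h chemical exposure, reporter mRNA quantified by RT-PCR, fluorescent labelling, HpaI digestion and capillary electrophoresis; bidirectional fit versus DMSO.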

[10] = ATG_MRE_CIS: Attagene CIS-FACTORIAL HepG2 Assay for human Metal Responsive Element (MRE) (AID 2282954); conditions: HepG2 MRE cis-reporter transcription, Attagene multiplex; actives raise or lower the signal
How it was run: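 Cells were transfected with cis-promoter reporter transcription units, then dosed for 24 h. RNA was reverse-transcribed, amplified, fluorescently labelled and resolved by capillary electrophoresis, and activity was fitted in both directions relative to DMSO.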

[11] = ATG_PBREM_CIS: Attagene CIS-FACTORIAL HepG2 Assay for human Phenobarbital-responsive Enhancer Module (PBREM) (AID 2282955); conditions: HepG2 PBREM cis-reporter, Attagene multiplexed transcription; actives raise or lower the signal
How it was run: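 Readout: reporter mRNA, fluorescent RT-PCR fragments separated by capillary electrophoresis. System: HepG2 transiently transfected with cis-regulated reporter units. Exposure: 24 h. Analysis: bidirectional, DMSO baseline.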

[12] = molecular target: Paired box protein Pax-6 (Homo sapiens) (UniProt P26367); assay: ATG_Pax6_CIS: Attagene CIS-FACTORIAL HepG2 Assay for human Paired Box 6 (PAX6) (AID 2282956); conditions: HepG2 CIS-FACTORIAL PAX6 reporter transcription, RNA readout; actives raise or lower the signal
How it was run: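 Fluorescent RT-PCR products separated by capillary electrophoresis report PAX6-linked promoter mRNA in HepG2 cells 24 h post-dose. Curves fitted bidirectionally, DMSO as negative control.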

[13] = ATG_PXRE_CIS: Attagene CIS-FACTORIAL HepG2 Assay for human Pregnane X Receptor Element (PXRE) (AID 2282957); conditions: HepG2 Attagene CIS-FACTORIAL PXRE reporter, mRNA; actives raise or lower the signal
How it was run: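 Reporter transcripts under endogenous PXR-responsive cis-regulation quantified from total RNA of transfected HepG2 cells 24 h post-dosing, via RT-PCR with fluorescent primer extension and capillary electrophoresis. Gain or loss of signal fitted against DMSO baseline.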

[14] = ATG_PPRE_CIS: Attagene CIS-FACTORIAL HepG2 Assay for human Peroxisome Proliferator-activated Response Element (PPRE) (AID 2282958); conditions: HepG2 PPRE cis-element reporter, Attagene transcription factor profiling; actives raise or lower the signal
How it was run: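 After human HepG2 hepatoma cells were transiently transfected with cis-promoter reporter constructs, they were exposed to test chemicals for 24 hours. Reporter RNA was then reverse-transcribed, PCR-amplified, FAM-labeled, HpaI-digested and quantified by capillary electrophoresis.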

[15] = ATG_RORE_CIS: Attagene CIS-FACTORIAL HepG2 Assay for human RAR-related Orphan Receptor Element (RORE) (AID 2282959); conditions: HepG2 Attagene cis-factorial RORE reporter, mRNA; actives raise or lower the signal
How it was run: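 Measured here: transcript induction of a cis-regulated reporter in HepG2 cells transiently transfected via FuGene 6. After 24 h, RNA was processed by RT-PCR and fluorescent capillary electrophoresis; DMSO defined baseline activity.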

[16] = ATG_Sox_CIS: Attagene CIS-FACTORIAL HepG2 Assay for human SRY-box transcription factor (SOX) (AID 2282960); conditions: HepG2 Attagene cis-factorial SOX reporter, mRNA; actives raise or lower the signal
How it was run: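 Using transiently transfected HepG2 cells, reporter transcription driven by cis elements was assessed 24 h after dosing. Signal was fluorescence of capillary-separated RT-PCR products, with DMSO defining baseline activity.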

[17] = molecular target: Transcription factor Sp1 (Homo sapiens) (UniProt P08047); assay: ATG_Sp1_CIS: Attagene CIS-FACTORIAL HepG2 Assay for human Specificity Protein 1 (Sp1) (AID 2282961); conditions: HepG2 Sp1 cis-reporter transcription, actives raise or lower the signal
How it was run: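 After transient transfection of HepG2 cells with cis-promoter reporter units and 24 h chemical treatment, reporter transcripts were quantified by RT-PCR and capillary electrophoresis fluorescence. Gain- and loss-of-signal fitted against DMSO.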

[18] = ATG_SREBP_CIS: Attagene CIS-FACTORIAL HepG2 Assay for human Sterol Regulatory Element Binding (SREBP) (AID 2282962); conditions: HepG2 Attagene cis-factorial SREBP reporter, mRNA; actives raise or lower the signal
How it was run: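 Endogenous factor activity is measured in HepG2 through multiplexed reporter units under cis-element control. Following a 24 h incubation, reporter transcripts are reverse-transcribed, PCR-amplified and sized by capillary electrophoresis; activity is fitted in both directions relative to DMSO.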

[19] = molecular target: Signal transducer and activator of transcription 3 (Homo sapiens) (UniProt P40763); assay: ATG_STAT3_CIS: Attagene CIS-FACTORIAL HepG2 Assay for human Signal Transducer and Activator of Transcription 3 (STAT3) (AID 2282963); conditions: HepG2, Attagene cis-factorial STAT3 reporter transcription; actives raise or lower the signal
How it was run: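 HepG2, MRTU-transfected, 24 h dosing. RNA → RT → PCR → FAM label → HpaI → CE. Bidirectional fit vs DMSO.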

[20] = ATG_TA_CIS: Attagene CIS-FACTORIAL HepG2 Assay for human TA Basal Promoter (AID 2282964); conditions: HepG2 Attagene CIS-factorial TA basal promoter reporter; actives raise or lower the signal
How it was run: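 HepG2 cells transiently transfected with multiplexed cis-promoter reporter units, dosed 24 h. Reporter mRNA measured by RT-PCR, 6-FAM labelling, HpaI digestion and capillary electrophoresis; bidirectional fit versus DMSO baseline, serving as background control.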

Chain of Heat shock factor protein 1 (Homo sapiens) (Q00613 whole entry, looked up): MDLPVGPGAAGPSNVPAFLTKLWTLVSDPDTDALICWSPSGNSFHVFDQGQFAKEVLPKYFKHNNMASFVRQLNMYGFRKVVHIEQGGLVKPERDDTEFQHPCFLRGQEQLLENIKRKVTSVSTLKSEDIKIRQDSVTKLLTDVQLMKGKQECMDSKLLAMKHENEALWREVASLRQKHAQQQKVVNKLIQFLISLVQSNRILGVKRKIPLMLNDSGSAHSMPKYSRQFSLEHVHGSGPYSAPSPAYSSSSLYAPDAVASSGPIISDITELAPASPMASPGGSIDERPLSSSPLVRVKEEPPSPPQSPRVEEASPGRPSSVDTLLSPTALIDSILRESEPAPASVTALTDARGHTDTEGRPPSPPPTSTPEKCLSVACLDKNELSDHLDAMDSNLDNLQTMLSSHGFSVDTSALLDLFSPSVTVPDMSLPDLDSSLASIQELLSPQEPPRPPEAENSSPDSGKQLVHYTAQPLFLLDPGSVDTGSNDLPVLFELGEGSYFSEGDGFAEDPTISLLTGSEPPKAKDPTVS
Chain of Hepatocyte nuclear factor 6 (Homo sapiens) (Q9UBC0 whole entry, looked up): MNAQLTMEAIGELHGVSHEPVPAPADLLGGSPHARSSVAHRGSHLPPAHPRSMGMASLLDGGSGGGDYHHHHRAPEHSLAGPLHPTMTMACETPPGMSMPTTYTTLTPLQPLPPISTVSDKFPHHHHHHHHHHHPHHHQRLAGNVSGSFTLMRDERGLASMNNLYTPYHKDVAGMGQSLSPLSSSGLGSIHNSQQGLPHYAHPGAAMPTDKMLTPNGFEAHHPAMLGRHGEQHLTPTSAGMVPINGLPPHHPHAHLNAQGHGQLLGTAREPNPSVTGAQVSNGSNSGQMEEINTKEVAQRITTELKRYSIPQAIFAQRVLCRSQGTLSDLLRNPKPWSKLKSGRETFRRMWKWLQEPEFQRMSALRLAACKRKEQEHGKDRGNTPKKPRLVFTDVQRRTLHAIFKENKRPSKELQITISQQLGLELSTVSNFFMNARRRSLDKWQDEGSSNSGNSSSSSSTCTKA
Chain of Paired box protein Pax-6 (Homo sapiens) (P26367 whole entry, looked up): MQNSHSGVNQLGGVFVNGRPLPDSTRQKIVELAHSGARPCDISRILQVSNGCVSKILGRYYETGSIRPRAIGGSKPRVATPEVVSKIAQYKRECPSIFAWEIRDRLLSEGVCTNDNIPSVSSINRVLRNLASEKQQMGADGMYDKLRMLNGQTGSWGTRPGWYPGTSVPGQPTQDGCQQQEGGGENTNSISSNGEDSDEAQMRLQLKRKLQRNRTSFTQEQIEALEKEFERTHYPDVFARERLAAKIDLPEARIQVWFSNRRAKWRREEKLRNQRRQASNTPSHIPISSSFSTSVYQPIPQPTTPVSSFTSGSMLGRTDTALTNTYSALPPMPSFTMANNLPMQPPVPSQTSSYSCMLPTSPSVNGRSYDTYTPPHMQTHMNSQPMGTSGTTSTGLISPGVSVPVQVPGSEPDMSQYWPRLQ
Chain of Hypoxia-inducible factor 1-alpha (Homo sapiens) (Q16665 whole entry, looked up): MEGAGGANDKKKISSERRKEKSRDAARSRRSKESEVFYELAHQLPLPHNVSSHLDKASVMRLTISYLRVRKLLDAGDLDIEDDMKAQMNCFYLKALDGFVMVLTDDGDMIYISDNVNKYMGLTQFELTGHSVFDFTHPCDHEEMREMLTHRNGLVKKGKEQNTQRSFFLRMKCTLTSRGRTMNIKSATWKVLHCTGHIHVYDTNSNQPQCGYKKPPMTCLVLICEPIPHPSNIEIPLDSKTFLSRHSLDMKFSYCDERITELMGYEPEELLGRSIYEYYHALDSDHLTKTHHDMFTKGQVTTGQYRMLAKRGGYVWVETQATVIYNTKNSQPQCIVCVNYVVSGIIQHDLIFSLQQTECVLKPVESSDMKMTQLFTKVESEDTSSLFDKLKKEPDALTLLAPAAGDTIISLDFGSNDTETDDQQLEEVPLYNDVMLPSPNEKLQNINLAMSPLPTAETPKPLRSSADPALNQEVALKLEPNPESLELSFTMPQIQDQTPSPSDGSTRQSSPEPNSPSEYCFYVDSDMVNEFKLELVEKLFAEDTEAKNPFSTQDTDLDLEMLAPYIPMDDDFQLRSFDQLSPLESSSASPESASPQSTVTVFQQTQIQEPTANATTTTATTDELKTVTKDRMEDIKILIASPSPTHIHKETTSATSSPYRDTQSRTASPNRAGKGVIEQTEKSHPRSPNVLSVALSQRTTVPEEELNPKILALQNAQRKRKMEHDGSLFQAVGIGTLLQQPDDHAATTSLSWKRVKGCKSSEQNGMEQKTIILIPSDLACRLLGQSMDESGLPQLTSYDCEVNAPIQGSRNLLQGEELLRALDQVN
Chain of Transcription factor Sp1 (Homo sapiens) (P08047 whole entry, looked up): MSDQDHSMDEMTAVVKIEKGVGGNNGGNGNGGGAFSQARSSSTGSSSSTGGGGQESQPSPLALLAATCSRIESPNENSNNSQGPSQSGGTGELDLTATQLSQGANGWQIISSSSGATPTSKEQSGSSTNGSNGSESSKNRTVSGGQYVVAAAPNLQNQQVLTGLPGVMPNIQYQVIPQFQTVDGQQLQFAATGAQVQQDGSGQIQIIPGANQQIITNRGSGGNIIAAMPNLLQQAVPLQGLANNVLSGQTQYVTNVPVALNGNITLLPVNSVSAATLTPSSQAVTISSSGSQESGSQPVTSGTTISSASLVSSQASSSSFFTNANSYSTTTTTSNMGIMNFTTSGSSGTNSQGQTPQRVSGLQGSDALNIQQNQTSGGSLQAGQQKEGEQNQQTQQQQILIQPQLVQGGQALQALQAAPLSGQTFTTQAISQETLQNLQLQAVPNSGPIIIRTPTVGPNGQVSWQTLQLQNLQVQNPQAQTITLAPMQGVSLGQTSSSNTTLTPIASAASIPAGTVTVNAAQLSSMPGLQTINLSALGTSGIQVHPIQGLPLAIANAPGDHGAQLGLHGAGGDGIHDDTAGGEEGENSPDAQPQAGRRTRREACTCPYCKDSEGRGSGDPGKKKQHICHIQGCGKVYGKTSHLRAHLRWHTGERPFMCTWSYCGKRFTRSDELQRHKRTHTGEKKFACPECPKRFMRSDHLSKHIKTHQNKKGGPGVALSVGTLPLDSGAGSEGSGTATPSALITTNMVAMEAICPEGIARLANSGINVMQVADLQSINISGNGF
Chain of Signal transducer and activator of transcription 3 (Homo sapiens) (P40763 whole entry, looked up): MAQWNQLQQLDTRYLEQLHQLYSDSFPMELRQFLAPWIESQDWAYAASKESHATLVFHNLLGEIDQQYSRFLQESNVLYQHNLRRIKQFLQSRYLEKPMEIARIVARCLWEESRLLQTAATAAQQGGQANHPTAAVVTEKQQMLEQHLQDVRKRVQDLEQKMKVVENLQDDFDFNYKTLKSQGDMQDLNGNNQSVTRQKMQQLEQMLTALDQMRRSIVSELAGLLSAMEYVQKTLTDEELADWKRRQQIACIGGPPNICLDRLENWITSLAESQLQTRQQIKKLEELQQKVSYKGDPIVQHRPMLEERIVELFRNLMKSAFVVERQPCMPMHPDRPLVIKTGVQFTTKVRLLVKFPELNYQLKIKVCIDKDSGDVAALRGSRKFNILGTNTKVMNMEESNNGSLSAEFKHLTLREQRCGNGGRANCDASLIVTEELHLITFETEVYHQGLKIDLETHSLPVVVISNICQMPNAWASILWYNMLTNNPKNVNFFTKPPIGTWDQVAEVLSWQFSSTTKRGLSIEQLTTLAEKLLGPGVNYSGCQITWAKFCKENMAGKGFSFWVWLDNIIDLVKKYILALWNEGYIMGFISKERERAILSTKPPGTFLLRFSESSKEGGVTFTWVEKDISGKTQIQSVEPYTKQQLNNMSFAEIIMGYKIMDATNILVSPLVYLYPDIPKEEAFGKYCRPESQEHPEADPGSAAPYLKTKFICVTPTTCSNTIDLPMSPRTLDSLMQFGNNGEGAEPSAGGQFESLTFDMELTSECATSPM
Chain of Bile acid receptor (Homo sapiens) (Q96RI1 whole entry, looked up): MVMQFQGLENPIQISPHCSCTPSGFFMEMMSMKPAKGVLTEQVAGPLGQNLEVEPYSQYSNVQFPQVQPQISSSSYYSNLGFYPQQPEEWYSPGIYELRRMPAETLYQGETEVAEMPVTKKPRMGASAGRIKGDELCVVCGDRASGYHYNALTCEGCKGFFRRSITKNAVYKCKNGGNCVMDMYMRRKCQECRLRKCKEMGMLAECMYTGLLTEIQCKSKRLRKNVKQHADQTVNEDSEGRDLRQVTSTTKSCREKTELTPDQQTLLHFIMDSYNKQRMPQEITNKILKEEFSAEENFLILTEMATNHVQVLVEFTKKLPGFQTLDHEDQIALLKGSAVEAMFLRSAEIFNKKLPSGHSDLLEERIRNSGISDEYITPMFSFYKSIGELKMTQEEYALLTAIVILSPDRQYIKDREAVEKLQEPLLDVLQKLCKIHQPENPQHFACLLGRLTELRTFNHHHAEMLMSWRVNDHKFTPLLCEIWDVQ

O=S(=O)(O)CCC(F)(F)C(F)(F)C(F)(F)C(F)(F)C(F)(F)C(F)(F)F
outcome [1]: inactive | outcome [2]: inactive | outcome [3]: inactive | outcome [4]: inactive | outcome [5]: inactive | outcome [6]: inactive | outcome [7]: inactive | outcome [8]: inactive | outcome [9]: inactive | outcome [10]: inactive | outcome [11]: inactive | outcome [12]: inactive | outcome [13]: inactive | outcome [14]: inactive | outcome [15]: inactive | outcome [16]: inactive | outcome [17]: inactive | outcome [18]: inactive | outcome [19]: inactive | outcome [20]: inactive

CNC(C)=O
outcome [1]: inactive | outcome [3]: inactive | outcome [4]: inactive | outcome [5]: inactive | outcome [6]: inactive | outcome [7]: inactive | outcome [9]: inactive | outcome [10]: inactive | outcome [11]: inactive | outcome [12]: inactive | AC50 [13]: 26.1 µM (active) | outcome [14]: inactive | outcome [15]: inactive | outcome [16]: inactive | outcome [17]: inactive | outcome [18]: inactive | outcome [19]: inactive | outcome [20]: inactive

OCCNCCO
outcome [1]: inactive | outcome [3]: inactive | outcome [4]: inactive | outcome [5]: inactive | outcome [6]: inactive | outcome [7]: inactive | outcome [8]: inactive | outcome [9]: inactive | outcome [10]: inactive | outcome [12]: inactive | outcome [13]: inactive | outcome [16]: inactive | outcome [17]: inactive | outcome [18]: inactive | outcome [19]: inactive | outcome [20]: inactive
